Experimental data taken from PubChem BioAssay (Tox21).
Records with an inconclusive call do not appear. Calls of active or inactive are those of the source. Unless noted, calls follow the shape of the full dose curve.

Legend:
[1] = Nuclear factor erythroid 2-related factor 2/antioxidant responsive element (Nrf2/ARE) small molecule agonists: qHTS cell viability counter screen in human keratinocytes (AID 1919968; active = well fitted curve in the direction sought with a large enough effect in the repeat runs; an effect the other way counts as inactive or inconclusive; also: nearly all actives have a fitted effect of over 55% in size)
In short: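 Cytotoxicity was multiplexed with the Nrf2/ARE luciferase assay in the same wells. Stably transfected HaCaT keratinocytes were treated with test compounds for 23 h at 37 C. Cell viability was then measured by CellTiter-Fluor fluorescence.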

[2] = Nuclear factor erythroid 2-related factor 2/antioxidant responsive element (Nrf2/ARE) small molecule agonists: luciferase reporter gene qHTS assay in human keratinocytes (AID 1919969); also: nearly all actives have a fitted effect of over 35% in size
[3] = target: Gonadotropin-releasing hormone receptor (Homo sapiens) (UniProt P30968); assay: Human gonadotropin-releasing hormone receptor (GnRHR) small molecule agonists, calcium flux assay in GnRHR-HEK293 cells (AID 1920063); also: nearly all actives have a fitted effect of over 35% in size
In short: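 Agonist activity was measured as intracellular calcium flux in HEK293 cells engineered to stably express human GnRHR. After dye loading for 1 hour at 37 C, compounds in DMSO were added and fluorescence was followed for 3 minutes.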

[4] = target: KiSS-1 receptor (Homo sapiens) (UniProt Q969F8); assay: Human kisspeptin (KISS1R) small molecule agonists, calcium flux assay in KISS1R-HEK293 cells (AID 1920064; active = well fitted curve in the direction sought with a large enough effect in the repeat runs; an effect the other way counts as inactive or inconclusive)
In short: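 Agonist activity is monitored as intracellular calcium rise in engineered HEK293 cells carrying human KISS1R. Cells are dye-loaded for 1 h at 37 C before compound addition, and fluorescence is recorded for 3 min.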

[5] = G protein-coupled receptor (GPCR) small molecule agonists, calcium flux assay: HEK293 wild type cell line counter screen (AID 1920065)
In short: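 Seed cells, incubate 18 h (37 C, 5% CO2); add calcium dye, 1 h at 37 C; pin-transfer compounds, ATP control or DMSO; read fluorescence 480/540 nm each second for 3 min.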

[6] = p53 small molecule agonists, cell-based qHTS assay with human liver microsomes (AID 1963577);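 also: p53 response element beta-lactamase reporter cells with liver microsomes plus NADPH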
In short: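 In this qHTS, p53 response-element beta-lactamase cells receive test compound together with a microsome/NADPH activating system (0.5 mg/mL final each) and are incubated 16 h at 37 C before LiveBLAzer fluorescence detection.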

[7] = p53 small molecule agonists, cell-based qHTS assay with rat liver microsomes: qHTS cell viability counter screen (AID 1963580); also: nearly all actives have a fitted effect of over 45% in size
In short: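 Counter screen for cytotoxicity under metabolic activation: rat liver microsomes and NADPH, 0.5 mg/mL final each, added with compounds to p53RE-bla HCT-116 cells; 16 h at 37 C, then ATP luminescence read.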

[8] = p53 small molecule agonists, cell-based qHTS assay: qHTS cell viability counter screen (AID 1963581); also: nearly all actives have a fitted effect of over 45% in size
In short: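 Viability was counter-screened in parallel with the p53 agonist reporter by measuring intracellular ATP luminescence in the same HCT-116 p53RE-bla wells after 16 h compound treatment at 37 C.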

[9] = p53 small molecule agonists, cell-based qHTS assay (AID 1963582; active = well fitted activation curve with a large enough effect in the signal ratio in the repeat runs, not every such curve was filed as active; the % refers to the signal ratio)
In short: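 Cells carrying a p53-responsive bla reporter are treated with test compounds for 16 h at 37 C; beta-lactamase activity is then detected with LiveBLAzer B/G FRET substrate after 2 h at room temperature.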

[10] = target: 5-hydroxytryptamine receptor 2A (Homo sapiens) (UniProt P28223); assay: 5-hydroxytryptamine receptor 2A (HTR2A) small molecule antagonists, cell-based qHTS assay (AID 1963586); also: nearly all actives have a fitted effect of over 45% in size
In short: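 CHO cells stably expressing human HTR2A were plated for 18 h at 37 C, then loaded with calcium dye for 1 h. Compounds were preincubated 5 min at room temperature before DOI (4 nM solution) was added. Kinetic fluorescence was read for 3 min.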

[11] = target: 5-hydroxytryptamine receptor 2A (Homo sapiens) (UniProt P28223); assay: 5-hydroxytryptamine receptor 2A (HTR2A) small molecule agonists, cell-based qHTS assay (AID 1963587); also: nearly all actives have a fitted effect of over 30% in size
In short: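 HTR2A-CHO cells, plated 18 h at 37 C/5% CO2, dye-loaded 1 h at 37 C; compounds in DMSO added by pin tool (agonist mode). Intracellular calcium flux read as kinetic fluorescence on FDSS over 2 min at 1 s intervals.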

[12] = target: Muscarinic acetylcholine receptor M1 (Homo sapiens) (UniProt P11229); assay: Cholinergic receptor muscarinic 1 (CHRM1) small molecule agonists, cell-based qHTS assay (AID 1963589); also: nearly all actives have a fitted effect of over 35% in size
In short: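 Cells were plated and incubated 18 h at 37 C/5% CO2, loaded with calcium dye for 1 h at 37 C, then treated with compounds in DMSO. Fluorescence was recorded kinetically at 1 sec intervals.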

[13] = cAMP Responsive Elements (CRE) small molecule agonists, cell-based qHTS assay (AID 1963590)
In short: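 Cells carrying a CRE-driven beta-lactamase reporter (HEK 293T) are seeded, incubated overnight (18 h), and treated with test compounds for 3 h at 37 C; reporter activity is then detected with a FRET substrate after 2 h at room temperature.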

[14] = cAMP Responsive Elements (CRE) small molecule antagonists, cell-based qHTS assay (AID 1963591; active = well fitted inhibition curve with a large enough effect in the signal ratio in the repeat runs, not every such curve was filed as active; the % refers to the signal ratio)
In short: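 Cells (CRE-bla HEK 293T, DMEM with 10% dialyzed FBS and 25 mM HEPES) are seeded and incubated 18 h. Compounds are added with NKH477 agonist at 0.25 uM final for 3 h, then FRET substrate for 2 h.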

[15] = target: Beta-2 adrenergic receptor (Homo sapiens) (UniProt P07550); assay: Adrenergic beta2 receptor (ADRB2) small molecule antagonists, cell-based qHTS assay (AID 1963592); also: series mostly up to about 92 µM; nearly all actives have a fitted effect of over 50% in size
In short: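 Assay format: CHO-ADRB2 cells, 18-20hr seeding at 37C/5% CO2, then compound plus 1nM isoproterenol agonist mix for 0.5hr RT. Homogeneous time-resolved fluorescence cAMP detection after 1hr, expressed as 665/615 nm ratio.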

[16] = target: D(2) dopamine receptor (Homo sapiens) (UniProt P14416); assay: Dopamine D2 receptor (DRD2) small molecule agonists, cell-based qHTS assay (AID 1963594); also: nearly all actives have a fitted effect of over 35% in size
In short: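 HEK293 cells stably expressing DRD2 were cultured 24 h at 37 C, then given Ro20-1724 (0.1 mM final) and compounds for 10 min at room temperature. NKH477 (200nM) was then added for 30 min. cAMP was read by HTRF.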

[17] = target: D(2) dopamine receptor (Homo sapiens) (UniProt P14416); assay: Dopamine D2 receptor (DRD2) small molecule antagonists, cell-based qHTS assay (AID 1963595; active = well fitted inhibition curve with a large enough effect in the signal ratio in the repeat runs, with a control signal flat; the % refers to the signal ratio)
In short: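 Antagonist mode in DRD2-HEK293 cells: after compound addition with 0.1 mM Ro20-1724, cells received quinpirole (12 nM) and NKH477 (200 nM) for 30 min at room temperature; HTRF cAMP read after 1 h detection.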

[18] = target: Muscarinic acetylcholine receptor M1 (Homo sapiens) (UniProt P11229); assay: Cholinergic receptor muscarinic 1 (CHRM1) small molecule antagonists, cell-based qHTS assay (AID 1963588); also: nearly all actives have a fitted effect of over 40% in size
In short: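 Compounds were tested at 15 concentrations in three independent runs. Dye-loaded CHRM1-CHO cells were exposed 5 min at room temperature before stimulation by acetylcholine added at 50nM. Intracellular calcium was read kinetically on FDSS for 3 min.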

[19] = target: Beta-2 adrenergic receptor (Homo sapiens) (UniProt P07550); assay: Adrenergic beta2 receptor (ADRB2) small molecule agonists, cell-based qHTS assay (AID 1963593);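 also: CHO cells stably overexpressing human ADRB2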
In short: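 CHO cells stably over-expressing ADRB2 were plated overnight at 37C, then dosed with compounds plus a stimulation mix containing 100uM IBMX and 25uM Ro-20-1724 for 0.5hr at room temperature. cAMP was measured by HTRF competition, 1hr.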

[20] = p53 small molecule agonists, cell-based qHTS assay with human liver microsomes: qHTS cell viability counter screen (AID 1963579); also: nearly all actives have a fitted effect of over 45% in size
In short: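 Metabolically activated exposure: compounds, human liver microsomes and NADPH (0.5 mg/mL final apiece) were added to p53RE-bla cells seeded 5 h earlier, left 16 h at 37 C, and then assessed for viability by CellTiter-Glo luminescence.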
% is scaled to controls: 0 for no effect and ±100 for the full control effect.

Sequence of 5-hydroxytryptamine receptor 2A (Homo sapiens) (P28223 whole entry, looked up): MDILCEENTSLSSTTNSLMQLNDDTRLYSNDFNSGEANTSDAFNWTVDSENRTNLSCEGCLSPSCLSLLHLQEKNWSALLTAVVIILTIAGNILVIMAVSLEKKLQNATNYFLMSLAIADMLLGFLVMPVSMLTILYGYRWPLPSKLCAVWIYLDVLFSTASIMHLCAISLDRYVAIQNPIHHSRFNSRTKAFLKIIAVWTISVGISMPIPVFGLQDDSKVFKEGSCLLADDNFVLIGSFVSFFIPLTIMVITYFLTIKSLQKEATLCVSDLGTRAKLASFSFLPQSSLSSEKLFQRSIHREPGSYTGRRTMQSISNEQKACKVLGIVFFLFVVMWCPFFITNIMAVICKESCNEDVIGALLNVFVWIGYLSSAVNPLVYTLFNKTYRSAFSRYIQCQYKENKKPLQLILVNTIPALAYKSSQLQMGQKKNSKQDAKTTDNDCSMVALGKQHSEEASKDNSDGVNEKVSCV
Sequence of KiSS-1 receptor (Homo sapiens) (Q969F8 whole entry, looked up): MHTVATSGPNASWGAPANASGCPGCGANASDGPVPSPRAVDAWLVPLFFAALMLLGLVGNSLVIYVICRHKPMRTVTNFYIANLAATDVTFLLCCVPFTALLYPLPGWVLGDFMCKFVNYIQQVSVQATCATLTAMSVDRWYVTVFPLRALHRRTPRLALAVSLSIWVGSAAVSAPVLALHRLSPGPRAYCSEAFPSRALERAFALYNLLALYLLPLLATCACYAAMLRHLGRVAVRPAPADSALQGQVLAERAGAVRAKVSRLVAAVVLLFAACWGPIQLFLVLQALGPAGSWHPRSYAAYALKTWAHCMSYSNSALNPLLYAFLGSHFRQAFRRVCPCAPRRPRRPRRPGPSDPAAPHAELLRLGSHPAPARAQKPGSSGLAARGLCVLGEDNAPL
Sequence of Muscarinic acetylcholine receptor M1 (Homo sapiens) (P11229 whole entry, looked up): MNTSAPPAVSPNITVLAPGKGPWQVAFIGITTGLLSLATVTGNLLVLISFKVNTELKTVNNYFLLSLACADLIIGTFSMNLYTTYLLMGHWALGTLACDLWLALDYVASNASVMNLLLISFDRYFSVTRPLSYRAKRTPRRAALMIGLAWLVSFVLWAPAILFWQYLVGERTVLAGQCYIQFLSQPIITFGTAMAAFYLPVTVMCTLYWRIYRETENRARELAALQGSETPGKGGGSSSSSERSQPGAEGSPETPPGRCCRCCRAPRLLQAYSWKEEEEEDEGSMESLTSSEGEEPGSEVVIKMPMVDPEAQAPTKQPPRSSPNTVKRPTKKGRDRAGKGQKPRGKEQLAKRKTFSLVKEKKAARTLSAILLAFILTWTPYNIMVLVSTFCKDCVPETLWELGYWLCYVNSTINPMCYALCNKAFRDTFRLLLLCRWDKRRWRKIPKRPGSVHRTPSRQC
Sequence of Beta-2 adrenergic receptor (Homo sapiens) (P07550 whole entry, looked up): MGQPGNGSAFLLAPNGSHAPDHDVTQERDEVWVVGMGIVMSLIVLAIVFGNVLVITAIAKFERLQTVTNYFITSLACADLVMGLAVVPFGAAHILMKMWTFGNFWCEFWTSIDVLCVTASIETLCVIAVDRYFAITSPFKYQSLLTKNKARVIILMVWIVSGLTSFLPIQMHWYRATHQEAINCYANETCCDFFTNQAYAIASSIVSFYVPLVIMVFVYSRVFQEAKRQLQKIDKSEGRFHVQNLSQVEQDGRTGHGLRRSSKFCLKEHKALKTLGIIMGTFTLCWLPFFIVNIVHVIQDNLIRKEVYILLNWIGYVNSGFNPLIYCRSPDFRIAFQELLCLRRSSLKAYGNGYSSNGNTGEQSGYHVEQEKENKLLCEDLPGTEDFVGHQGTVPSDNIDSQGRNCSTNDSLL
Sequence of Gonadotropin-releasing hormone receptor (Homo sapiens) (P30968 whole entry, looked up): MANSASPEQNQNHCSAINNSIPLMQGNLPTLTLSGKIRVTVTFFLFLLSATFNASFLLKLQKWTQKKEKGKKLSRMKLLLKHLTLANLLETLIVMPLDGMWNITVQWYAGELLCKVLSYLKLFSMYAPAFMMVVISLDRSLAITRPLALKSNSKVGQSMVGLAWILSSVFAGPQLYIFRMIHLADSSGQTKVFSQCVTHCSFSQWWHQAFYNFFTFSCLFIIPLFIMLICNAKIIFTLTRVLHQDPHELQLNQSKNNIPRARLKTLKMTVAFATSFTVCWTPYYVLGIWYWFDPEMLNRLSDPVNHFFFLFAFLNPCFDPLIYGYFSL
Sequence of D(2) dopamine receptor (Homo sapiens) (P14416 whole entry, looked up): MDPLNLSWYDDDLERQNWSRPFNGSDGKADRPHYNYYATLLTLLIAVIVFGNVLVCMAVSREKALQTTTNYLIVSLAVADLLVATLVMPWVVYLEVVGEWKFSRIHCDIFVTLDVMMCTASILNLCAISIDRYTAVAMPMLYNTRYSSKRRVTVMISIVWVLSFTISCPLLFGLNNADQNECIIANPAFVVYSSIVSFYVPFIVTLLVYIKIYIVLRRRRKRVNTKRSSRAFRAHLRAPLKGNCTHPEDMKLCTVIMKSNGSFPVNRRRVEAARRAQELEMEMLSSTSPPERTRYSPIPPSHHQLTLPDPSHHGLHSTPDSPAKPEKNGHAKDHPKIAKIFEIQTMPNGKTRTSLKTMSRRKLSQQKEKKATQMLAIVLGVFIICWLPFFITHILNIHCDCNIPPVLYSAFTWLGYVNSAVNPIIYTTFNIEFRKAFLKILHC

C=CCCCCCCCCCCC
inactive: activity change, negative = cytotoxicity [1] -0.936% [at 8.39 µM] | activity, positive = activation [2] -0.901% [at 8.39 µM] | activity change [3] -0.462% [at 5.22 µM, stronger effect = higher value] | activation [4] 3.21% [at 6.97 µM] | activation [5] -0.84% [at 5.23 µM] | activation [6] 1.56% [at 5.99 µM] | activity change, negative = cytotoxicity [7] -1.27% [at 5.99 µM] | activity change, negative = cytotoxicity [8] 18.8% [at 5.99 µM] | activation [9] 0.37% [at 5.99 µM] | activity, negative = inhibition [10] 4.71% [at 5.62 µM] | activation [11] 0.539% [at 7.02 µM] | activation [12] -0.585% [at 6.97 µM] | activation [13] -0.0768% [at 8.39 µM] | activity change, negative = inhibition [14] -0.765% [at 8.39 µM] | activity change, negative = inhibition [15] -1.18% [at 8.39 µM] | activation [16] -0.7% [at 8.39 µM] | activity change, negative = inhibition [17] -0.184% [at 8.38 µM]

CC(C)CCCCOC(=O)c1ccccc1C(=O)OCCCCC(C)C
inactive: Potency [1] | Potency [2] | Potency [3] | Potency [4] | Potency [5] | Potency [6] | Potency [7] | Potency [9] | Potency [10] | Potency [11] | Potency [18] | Potency [12] | Potency [13] | Potency [14] | Potency [15] | Potency [19] | Potency [16] | Potency [17]

O=C(CCS)OCC(COC(=O)CCS)(COC(=O)CCS)COC(=O)CCS
inactive: Potency [1] | Potency [2] | Potency [3] | Potency [4] | Potency [5] | Potency [6] | Potency [20] | Potency [7] | Potency [8] | Potency [9] | Potency [10] | Potency [11] | Potency [18] | Potency [12] | Potency [13] | Potency [14] | Potency [15] | Potency [16]

Cc1ccc(O)c([N+](=O)[O-])c1
inactive: Potency [1] | Potency [2] | Potency [3] | Potency [4] | Potency [5] | Potency [6] | Potency [20] | Potency [7] | Potency [8] | Potency [9] | Potency [10] | Potency [11] | Potency [18] | Potency [12] | Potency [13] | Potency [14] | Potency [15] | Potency [19] | Potency [16] | Potency [17]
